“And” between values parts separate entries of the source, which are not always exact repeats. Equal entries are not always repeated. Records with an inconclusive call do not appear. A call without a number means that no potency is given here. A number with no mark means an inactive call. The source made the active and inactive calls. Calls follow the shape of the dose curve; as a rule, active = well fitted cell-killing curve with a large enough effect; inconclusive = small, poorly fitted or top-dose-only effect; inactive = no such curve, though single readings can be large or run the other way.
Potency is read from the fitted curve at half-maximal effect.

This test can be described thus: qHTS of pediatric cancer cell lines to identify multiple opportunities for drug repurposing: Primary screen for Saos-2 cells (AID 1347097). Also: nearly all actives have a fitted effect of over 40% in size. Particulars: Saos-2 viability, CellTiter-Glo ATP luminescence, 48 h; series mostly up to 46 µM; activity change, negative = cytotoxic: at the top concentration. The text has this:
Drug repurposing or repositioning has been offered as a strategy for drug development in oncology programs. This approach has special potential for childhood cancers and other rare or orphan diseases, where the expected return on new drug development has been a disincentive to pharmaceuticals. […] In this project we exploit the poly-pharmacology of drugs to discover new indications via phenotypic screening of a panel of 19 well-characterized cell lines derived from solid tumors seen in children and adolescents. The goal is to identify approved drugs with previously unrecognized anticancer properties that has the potential to reveal new mechanisms and biological processes involved in carcinogenesis or drug resistance. We employed a titration-based paradigm (quantitative high-throughput screening or qHTS), where all compounds were tested at multiple concentrations for their effect on cell viability. Concentration-response curves (CRCs) were derived directly from the primary screen, and both potency and efficacy values were used to identify compounds with robust bioactivity profiles. We screened the NIH Chemical Genomics Center (NCGC) Pharmaceutical Collection (NPC) and Mechanism Interrogation Plate (MIPE) small molecule collections of approved and investigational compounds against these cell lines; and measured metabolically active cells after 48 hours of compound treatment as a proxy for cell viability. […] Assay Submitter: Nathalia J. Martinez, National Center for Advancing Translational Sciences, National Institutes of Health, Rockville, MD, USA; email: natalia.martinez@nih.gov Shen, M et al. Quantitative high-throughput phenotypic screening of pediatric cancer cell lines identifies multiple opportunities for drug repurposing. Oncotarget 2017 Dec 19;9(4):4758-4772. PMID 29435139.
The cells were obtained from University of North Carolina (UNC), Pediatric Preclinical Testing Program (PPT), and Coriell Institute (CI). qHTS cell viability assay: Cells were assayed in growth media at a density of 500-1,000 cells/well. Five microliters of cells were dispensed into 1,536-well, white, solid-bottom, TC-treated plates (Greiner Bio One) using a multidrop dispenser and incubated at 37 degrees C, 5% CO2, under a humidified atmosphere for 5 hours. Twenty-three nanoliters of compounds and controls (neutral control DMSO or positive control bortezomib at final concentration of 2.3 µM) were subsequently transferred by Kalypsys pintool. For primary screens, the MIPE collection was tested at 11-point dilutions (final concentrations range from 0.78 nM to 46 µM) and the NPC collection at 8-point dilutions (final concentrations range from 0.59 nM to 46 µM). Compounds tested in follow-up screens were assayed at 11-point dilutions. Cells were incubated for 48 hours, followed by addition of 3 µL of CellTiter-Glo (Promega). After a 15 min incubation at room temperature, samples were analyzed for luminescence intensity using a ViewLux High-throughput CCD imager equipped with clear filters.
On the technique in general: Quantitative high-throughput screening tests each substance at several concentrations.
Regarding `Cc1cn([C@H]2C[C@H](N=[N+]=[N-])[C@@H](CO)O2)c(=O)[nH]c1=O`, the “activity change, negative = cytotoxic” value is 13.3%.
`Cc1ccc(-c2cc(C(F)(F)F)nn2-c2ccc(S(N)(=O)=O)cc2)cc1`: the Potency is 16.8 µM (active).
Turning to `Cn1ccc2cc3c(cc21)CCN3C(=O)Nc1cccnc1`, the “activity change, negative = cytotoxic” value is 12%.
Turning to `NS(=O)(=O)c1cc2c(cc1Cl)NCNS2(=O)=O`, the Potency entry is “inactive”.
As to `NC12CC3CC(CC(C3)C1)C2`, the Potency entry is “inactive”.
Still for that read-out and setting: the same measure for `C[C@H]1c2cccc(O)c2C(O)=C2C(=O)[C@]3(O)C(O)=C(C(N)=O)C(=O)[C@@H](N(C)C)[C@@H]3[C@@H](O)[C@@H]21`: “inactive”; for `CCOC(=O)c1ncn2c1CN(C)C(=O)c1cc(F)ccc1-2`: “inactive”.
In the case of `Cc1ccccc1N1C(=O)c2cc(S(N)(=O)=O)c(Cl)cc2NC1C` (stereo not given), the Potency entry was “inactive”.
`COc1cc2c(c(OC)c1OC)-c1ccc(OC)c(=O)cc1[C@@H](NC(C)=O)CC2`: the Potency is 5.3 nM (active) and 1.32 µM (active).
Take `Cc1cc(C(C)(C)C)cc(C)c1CC1=NCCN1`: the “activity change, negative = cytotoxic” value was -22%.
Turning to `CN1CCN(C2=Nc3cc(Cl)ccc3Nc3ccccc32)CC1`, the Potency entry is “inactive”.
Same read-out and setting: the same measure for `Cc1ccc(C(=O)Nc2ccc(S(=O)(=O)O)c3cc(S(=O)(=O)O)cc(S(=O)(=O)O)c23)cc1NC(=O)c1cccc(NC(=O)Nc2cccc(C(=O)Nc3cc(C(=O)Nc4ccc(S(=O)(=O)O)c5cc(S(=O)(=O)O)cc(S(=O)(=O)O)c45)ccc3C)c2)c1`: “inactive”.
Consider `CC(C)(Oc1ccc(C2CC2(Cl)Cl)cc1)C(=O)O` (stereo not given), for which the Potency result is “inactive”.
As to `Nc1nnc(-c2cccc(Cl)c2Cl)c(N)n1`, the “activity change, negative = cytotoxic” value was 17.2%.
In the case of `Cc1cn([C@H]2C=C[C@@H](CO)O2)c(=O)[nH]c1=O`, the Potency entry was “inactive”.
For the molecule `O=C(c1ccc(OCCN2CCCCC2)cc1)c1c(-c2ccc(O)cc2)sc2cc(O)ccc12`, the Potency is 14.8 µM (active).
For `CS(=O)(=O)Nc1ccc([N+](=O)[O-])cc1Oc1ccccc1`, the Potency entry was “inactive”.
Still for that read-out and setting: next, `Cn1c(=O)c2[nH]cnc2n(C)c1=O`: “inactive”; `CC(C)NCC(O)COc1ccc(CCOCC2CC2)cc1` (stereo not given): “inactive”; `CC(C)(C)C(=O)Oc1ccc(S(=O)(=O)Nc2ccccc2C(=O)NCC(=O)O)cc1`: “inactive”.
Turning to `CC12CC3CC(C)(C1)CC(N)(C3)C2`, the Potency entry is “inactive”.
Same read-out and setting: the same measure for `O=c1c(-c2ccc(O)cc2)coc2cc(O)cc(O)c12`: “inactive”; for `Cn1c(=O)c2c(ncn2C)n(C)c1=O`: “inactive”.
On to `O=C1c2c(O)ccc(O)c2C(=O)c2c(NCCNCCO)ccc(NCCNCCO)c21`, for which the Potency is 1.66 µM (active) and 1.68 µM (active).
Consider `NC(CO)C(=O)NNCc1ccc(O)c(O)c1O` (stereo not given), for which the “activity change, negative = cytotoxic” value was -13.2%.
For the molecule `Nc1ccn([C@H]2CC[C@@H](CO)O2)c(=O)n1`, the Potency entry was “inactive”.
Same read-out and setting: the same measure for `Cc1cc(C(C)(C)C)c(O)c(C)c1CC1=NCCN1`: “inactive”; for `CN(C)CCC=C1c2ccccc2C=Cc2ccccc21`: 29.6 µM (active).
For the molecule `CN1CCN2c3ccccc3Cc3ccccc3C2C1` (stereo not given), the “activity change, negative = cytotoxic” value is -17.6%.
For `CC1(CN2CCC(n3c(=O)[nH]c4ccccc43)CC2)OCc2ccccc2-n2cccc21` (stereo not given), the “activity change, negative = cytotoxic” value was 0.144%.
For `CN(CCOc1ccc(NS(C)(=O)=O)cc1)CCc1ccc(NS(C)(=O)=O)cc1`, the Potency entry was “inactive”.
With `CC(C(=O)O)c1cccc(C(=O)c2ccccc2)c1` (stereo not given), the “activity change, negative = cytotoxic” value was 9.89%.
With `CC[N+](CC)(CC)CCOc1cccc(OCC[N+](CC)(CC)CC)c1OCC[N+](CC)(CC)CC`, the Potency result was “inactive”.
Take `O=c1[nH]cc(F)c(=O)[nH]1`: the “activity change, negative = cytotoxic” value is 1.14%.
The same measure, in the same setting: the same measure for `CN1C2CCC1CC(OC(=O)C(CO)c1ccccc1)C2` (stereo not given): 0.833%.
For `CC(C)Cc1ccc(C(C)C(=O)O)cc1` (stereo not given), the Potency entry was “inactive”.
Consider `CCC1(c2ccccc2)C(=O)NCNC1=O`, for which the Potency entry was “inactive”.
Regarding `COc1ccc(C2CNC(=O)C2)cc1OC1CCCC1` (stereo not given), the Potency result was “inactive”.
In the case of `CN(Cc1cnc2nc(N)nc(N)c2n1)c1ccc(C(=O)N[C@@H](CCC(=O)O)C(=O)O)cc1`, the “activity change, negative = cytotoxic” value was 8.05%.
On to `CN(C)CCCN1c2ccccc2CCc2ccc(Cl)cc21`, for which the Potency is 16.8 µM (active).

The values above are taken from PubChem BioAssay (NCATS).
